Wnt act = Wnt/beta-catenin pathway activators, primary screen, cell-based, plate reader, single point; 300,000 tested, 1.2% active; activation, % at 9.35 µM; Wnt/beta-catenin reporter cell assay, activator; AID 743398, 2014; in the data active = activation above about 30%, passing the limit was not always enough; inconclusive = no clear call, values can overlap the other calls
Statin myotox sup = suppressors of statin myotoxicity in C2C12 myotubes, primary screen, cell-based, single point, plate reader; C2C12 myotubes + simvastatin, ATP luminescence, 48 h; scaled: DMSO 0, geranylgeraniol control 100; rescue of ATP level, % at 7.49 µM; 330,000 tested, 0.78% active; AID 602340, 2012;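 active = mean ATP rescue above about 67%, or every replicate alone reaching that limit, limit read from the data, passing the limit was not always enough; inconclusive = no clear call, values can overlap the other calls; inactive = mean under the limit and some replicate under it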;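 note: myotubes were challenged with 10 µM simvastatin during compound exposure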
EBV LMP1 NFkB = EBV LMP1-driven NF-kappaB luciferase reporter inhibitors, primary screen, cell-based, luminescence, single point. LMP1-induced NF-kappaB luciferase reporter cells. inhibition, % at 12.5 µM. 350,000 tested, 0.69% active. AID 504558, 2011; in the data active = inhibition above about 41%; inconclusive = no clear call, values can overlap the other calls
MITF act = activators of MITF-driven TRPM1 promoter reporter, primary screen, cell-based, SK-MEL-5, luciferase, single point | SK-MEL-5 TRPM1-promoter luciferase, 24 h; % of positive control, neutral wells = 0 | activation, % at 12.5 µM | 300,000 tested, 0.75% active | AID 588334, 2011;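 active = mean activation of at least 80% with every replicate also reaching 80%; inconclusive = mean reaches 80% but some replicate falls short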
MITF TRPM1 inh = inhibitors of MITF-dependent TRPM1 promoter reporter, primary screen, cell-based, SK-MEL-5, single point, luciferase; inhibition, % at 12.5 µM; SK-MEL-5 TRPM1 promoter luciferase, 24 h; 330,000 tested, 0.83% active;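 active = mean inhibition across replicates of 60% or more, whatever share of single replicates reaches that level; inconclusive = some that reach 60%, reason not given; inactive = mean inhibition across replicates below 60%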
esBAF inh = Bmi1 luciferase reporter increase in mESCs, primary screen, esBAF inhibitor project, mouse ES cells, Bmi1 luciferase knock-in, single point | 24 h; 100% = twice the neutral-well signal | reporter increase, % at 12.5 µM | 350,000 tested, 2% active; in the data active = activation above about 40%; inconclusive = no clear call, values can overlap the other calls;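 note: a rise in the Bmi1 reporter signal indicates esBAF inhibition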
Of the large screens only hits and unclear results are named; the others gave an inactive call. Compounds with a hit are over-represented: about 4% of the library has one in this group of screens.

Fc1ccc(CSc2nc3ccccc3[nH]2)cc1	MITF act 103.7 (no result: Wnt act)
COc1ccc(NC(=O)Cn2c(=O)n(CCC(=O)NCC3CCCO3)c(=O)c3cc(OC)c(OC)cc32)cc1 (stereo not drawn)	none
CCCCOc1ccc(C)cc1CN(CCO)CCO	none (no result: Wnt act)
CC1CCN(C(=O)c2cc3nc(-c4ccccc4)cc(-c4ccccc4)n3n2)CC1	Statin myotox sup 83.1
O=C(NC(=S)Nc1ccc(O)cc1)c1ccccc1Cl	esBAF inh inconclusive
COc1cc2c(cc1OC)C(C(=O)O)C(c1cc(Br)c(O)c(OC)c1)N(C)C2=O (stereo not drawn)	none (no result: Wnt act)
N#Cc1ccc(C(=O)N2CCCCC2c2cc(C(=O)Nc3cccc(C#N)c3)no2)cc1 (stereo not drawn)	Wnt act 36 (no result: EBV LMP1 NFkB, MITF act, MITF TRPM1 inh)
Cc1cc(C(=O)Cn2ncc(Cl)c(Cl)c2=O)c(C)n1CC(F)(F)F	none (no result: Statin myotox sup, esBAF inh)
O=C(N/N=C/c1ccco1)c1cc(-c2ccc(Cl)cc2)n[nH]1	none (no result: Statin myotox sup, esBAF inh)
Cc1ccc2nc(-c3ccc(NC(=S)NC(=O)C(C)C)cc3)sc2c1	MITF act 96
Cc1ccc(S(=O)(=O)N2CCN=C2SCc2cccnc2)cc1	none (no result: Statin myotox sup, esBAF inh)
c1ccc(Nc2ccnc(Nc3ccccc3)n2)cc1	Wnt act 71, esBAF inh 45
CC1CCN(C(=O)c2ccc(NC3=C(Cl)C(=O)N(Cc4ccccc4)C3=O)cc2)CC1	none
O=C(c1ccc2c3n(nc2c1)-c1ccc(Cl)cc1CO3)N1CCOCC1	Wnt act 33, MITF act 126, esBAF inh 73
O=Nc1c2nc3ccccc3n(O)c-2c2ccccc12	Wnt act 40, esBAF inh 48 (no result: MITF act)
Cc1cc(C)nc(S/C=C/C(=O)c2ccccc2F)n1	MITF TRPM1 inh 87 (no result: Statin myotox sup, esBAF inh)
CCOC(=O)N1CCN(C(=O)c2cc(COc3cccc(C(C)=O)c3)on2)CC1	esBAF inh 42.2
CCc1sc(C(=O)NCc2ccccc2)cc1C	none (no result: Statin myotox sup, esBAF inh)
CC(C)NC(=O)N(C)C[C@H]1Oc2ccc(NC(=O)Nc3ccccc3)cc2C(=O)N([C@H](C)CO)C[C@@H]1C	Wnt act 36.4
C[C@@H]1CN([C@@H](C)CO)C(=O)c2cc(NS(C)(=O)=O)ccc2O[C@@H](C)CCCCO[C@@H]1CN(C)Cc1ccc(C(=O)O)cc1	none (no result: Wnt act, Statin myotox sup, EBV LMP1 NFkB, MITF act, MITF TRPM1 inh)
COc1cc(/C=C/C(=O)OC2CC3CCC2(C)C3(C)C)ccc1O (stereo not drawn)	esBAF inh 47
Clc1ccc2nc(-c3ccc(Cl)nc3)[nH]c2c1	esBAF inh 57.5
CC(=NNC(=S)Nc1cccc(C)c1)c1ccccn1	EBV LMP1 NFkB 76, MITF TRPM1 inh 72 (no result: Statin myotox sup, esBAF inh)
CN1C(=O)c2cc(NS(=O)(=O)c3cccc(F)c3)ccc2OC[C@@H]2O[C@@H](CC(=O)O)CC[C@H]21	none (no result: Wnt act, EBV LMP1 NFkB, MITF act, MITF TRPM1 inh)
Cn1c(=O)c(C(=O)Nc2ncccc2O)c(O)c2ccccc21	none
Cc1ccc(CNC(=O)Cn2cccc2C(=O)c2ccccc2)cc1	Statin myotox sup 109
CCCCCc1ccc(OCCCC[n+]2ccccc2)c(CCCCC)c1	EBV LMP1 NFkB 55, MITF TRPM1 inh 87 (no result: Wnt act, Statin myotox sup, esBAF inh)
CCSc1nnc(NC(=O)CN2C(=O)NC3(CCCC3)C2=O)s1	none
CCCOc1ccc(/C=N/Nc2cccc([N+](=O)[O-])c2)c(O)c1	MITF act 84.0 (no result: Wnt act, Statin myotox sup, esBAF inh)
Cc1ccc(/C=C/C(=O)Nc2ccc(N(C)C)cc2)o1	MITF act 115, esBAF inh 52 (no result: Wnt act)
CN(C)CC1CCC/C(=C\c2ccc(OC(=O)/C=C/c3ccccc3)cc2)C1=O (stereo not drawn)	MITF TRPM1 inh 69
COc1ccccc1OCc1nc(C#N)c(NCCCn2ccnc2)o1	none
COc1ccc2cc(CCNC(=O)C(C)C)c(=O)[nH]c2c1	none
O=C(CSCCO)N1CCc2ccccc21	Statin myotox sup 115.8
CCc1ccc(Nc2n[n+](-c3ccccc3)c(-c3ccc(N(CC)CC)cc3)s2)cc1	MITF TRPM1 inh 68.2
N#C[C@H]1N[C@H](CO)[C@H]1c1ccc(C#Cc2cccnc2)cc1	none (no result: Wnt act, EBV LMP1 NFkB, MITF act, MITF TRPM1 inh)
COc1ccc(CCNc2oc(COc3ccccc3F)nc2C#N)cc1OC	none (no result: Wnt act)
O=C1S/C(=C\c2cccs2)C(=O)N1c1ccc(O)cc1	Wnt act 43.6, MITF act 98.0, esBAF inh 50.1
COc1ccccc1C(=O)Nn1cnc2ccccc2c1=O	esBAF inh 68
OCCC1CN(Cc2nc(-c3ccccc3)cs2)CCN1Cc1ccc(F)cc1 (stereo not drawn)	none (no result: Statin myotox sup)
Cc1ccccc1OCC(=O)O/N=C(\N)c1ccncc1	esBAF inh 58
COc1ccc(Cl)cc1C(=O)NC1=NCCS1	none (no result: MITF act, MITF TRPM1 inh)
Cc1ccc(Cl)cc1-c1cc(C(=O)NCc2cccc(Cl)c2)[nH]n1	none (no result: EBV LMP1 NFkB, MITF act, MITF TRPM1 inh)
CCN(CC(=O)Nc1ccc(NC(C)=O)cc1)C(=O)c1sc2nc3n(c(=O)c2c1C)CCC3	none
CC(C(=O)NCC1CCCO1)n1cccc1C(=O)c1ccccc1 (stereo not drawn)	Statin myotox sup 107
O=C(c1cccc(F)c1)N(Cc1nc2ccccc2c(=O)[nH]1)C1CCCC1	none (no result: Statin myotox sup, esBAF inh)
CCN(/C=N/c1sc2c(c1C#N)CCCCC2)CC	none (no result: Wnt act, Statin myotox sup, esBAF inh)
Cc1noc(/C=C/c2ccco2)c1S(=O)(=O)N1CCC(C(=O)NCc2ccco2)CC1	none (no result: Statin myotox sup, MITF act, esBAF inh)
COc1ccc2oc(C(=O)OCC(=O)Nc3ccc(C)c(S(=O)(=O)N4CCOCC4)c3)c(C)c2c1	esBAF inh 78.7 (no result: MITF act, MITF TRPM1 inh)
COc1ccccc1CN(C)CC(=O)Nc1cccc2ccccc12	none
CCC1(C)N=C(c2ccc3c(c2)OCO3)CC(c2ccccc2O)N1 (stereo not drawn)	esBAF inh 46
Cc1noc(C)c1NC(=O)N(C)C[C@@H]1Oc2c(NC(=O)C3CCOCC3)cccc2C(=O)N([C@H](C)CO)C[C@H]1C	none (no result: Wnt act, EBV LMP1 NFkB, MITF act, MITF TRPM1 inh)
O=C(Nc1nc(-c2ccccn2)cs1)c1ccc(Cl)s1	EBV LMP1 NFkB 73
CCNC(=O)c1c(NC(=O)c2cc(-c3cc(C)ccc3O)n[nH]2)sc2c1CCCC2	none (no result: Statin myotox sup, esBAF inh)
CCN1CCCC1CNS(=O)(=O)c1cc(Br)cc2c1N(C(=O)C1CC1)CC2 (stereo not drawn)	none (no result: Wnt act, MITF act)
O=C(N/N=C/c1sc(N2CCOCC2)nc1-c1ccccc1)c1ccccc1Cl	none
O=C1c2ccsc2SCCN1Cc1cccc(F)c1	none
COCC(=O)Nc1ccc2c(c1)OC[C@H](C)N(C(=O)NC(C)C)C[C@@H](C)[C@@H](OC)CN(C)C2=O	none (no result: Wnt act, EBV LMP1 NFkB, MITF act, MITF TRPM1 inh)
COc1ccccc1NC(=O)CSc1nnc(-c2ccc(C)cc2)o1	Wnt act 58 (no result: MITF act)
O=C(Nc1ccc(F)c([N+](=O)[O-])c1)c1ccc2c(c1)OCCO2	esBAF inh 49.8 (no result: Statin myotox sup)
COc1ccc(-c2ccc3c(c2)[C@@H]2[C@@H](CCN2S(=O)(=O)C2=NC(C)C=N2)[C@@H](CO)N3C)cc1 (stereo partly drawn)	none (no result: Wnt act, EBV LMP1 NFkB, MITF act, MITF TRPM1 inh)
CC(=O)C(/C=N/c1cc(-c2ccc(C)cc2)nn1-c1ccccc1)=C(\C)O	Wnt act 38 (no result: Statin myotox sup, esBAF inh)
